# Rows were chosen to be rich in hits. Some 9% of all compounds tested hit in one or more screens of this group.
# Luc counter – blocks Kinase-Glo luciferase, a counter-screen artifact | Q27757 | Kinase-Glo luciferase, ATP luminescence, 8 min | Potency, µM (titrated, usually from 38.3 µM), for inactives: at the highest dose activity change, negative = inhibition, usual class: inhibitors | 0.28% of 200,000 active | AID 1379; note: % is set by controls: 0 for no effect and ±100 for the full control effect; nearly all actives have a fitted effect of over 60% in size
#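 Recombinant Kinase-Glo luciferase, 10 uM ATP (linear range), luciferin; imidazole pH 7.2 / KCl / MgCl2 / Tween / BSA buffer; 8 min RT; luminescence.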
# HTT cytoprotect – cytoprotection in Huntington HTT-Q103 PC12 cell model. PC12 HTT-Q103 induced, cytoprotection, ATP luminescence, 40 h. Potency, µM (series often up to 56.4 µM), for inactives: cytoprotection (ATP increase), most hits filed as activators. 0.14% of 230,000 active. AID 1471; note: % of control where 0% means no effect; nearly all actives have a fitted effect of over 45% in size
#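 PC12 cells with ecdysone-inducible HTT exon 1 Q103-GFP, induced with 100 nM tebufenozide and co-treated with library compounds in a dose series (1536-well, 1500 cells/well). Cytoprotection read as ATP content by ATPlite luminescence.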
# LMNA splice mod – changes lamin A minigene splicing in HeLa cells; HeLa LMNA splicing GFP/RFP minigene ratio, 48 h; Potency, µM (doses to about 46.1 µM), inactives show at the top dose ratio change, negative = inhibition, usual class: inhibitors; AID 1487; 0.01% of 200,000 active; active = well fitted inhibition curve with a large enough effect in the signal ratio, with a control signal flat, not every such curve was filed as active; inconclusive = small, poorly fitted or top-dose-only effect, or effect the other way, or a change in a side signal; the % refers to the signal ratio; note: % is set by controls: 0 for no effect and ±100 for the full control effect
#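 Read-out is the ratio of GFP to DsRed2 object intensity, acquired by 488 nm laser-scanning cytometry on HeLa lamin A-EGFP minigene reporter cells. Compound incubation 48 hrs at 37 °C in Opti-MEM with 2% FBS; DMSO 0.5% final.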
# HTT aggregate – inhibitors of mutant huntingtin aggregate formation in PC12 cells | AID 1688 | Potency, µM (titrated, usually from 46.1 µM), inactives show at the highest dose activity change, negative = inhibition, usual class: inhibitors | PC12 HttQ103-GFP aggregates, Acumen cytometry, 40 h | 1.1% of 220,000 active; note: % is set by controls: 0 for no effect and ±100 for the full control effect; nearly all actives have a fitted effect of over 60% in size
#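 Using laser scanning cytometry, GFP-positive aggregates were counted after lysis of PC12 cells induced with 100 nM tebufenozide to express HTT exon 1 Q103–GFP. Compounds were tested in titration.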
# HPGD block – inhibitors of human 15-hydroxyprostaglandin dehydrogenase (HPGD) | P15428 | purified HPGD, NADH fluorescence kinetic, PGE2 substrate | Potency, µM, without a hit: at the top dose activity change, negative = inhibition, hits mostly inhibitors | 4.3% of 150,000 active | AID 894; active = well fitted inhibition curve with a large enough effect, not every such curve was filed as active; inconclusive = small, poorly fitted or top-dose-only effect, or another doubt; inactive = no such curve, though single readings can be large or run the other way; note: % is set by controls: 0 for no effect and ±100 for the full control effect
#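 20 nM HPGD preincubated 15 min at room temperature with compound in 50 mM Tris-HCl pH 8, 0.01% Tween 20. Started with 1 mM NAD+ and 30 uM prostaglandin E2; NADH fluorescence (360/450 nm) read 5 times over 30-s intervals, last minus first.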
# ALDH1A1 inh – ALDH1A1 (human) enzyme inhibition | P00352 | Purified ALDH1A1, NADH fluorescence, propionaldehyde substrate | Potency, µM (top dose mostly 75.3 µM), inactives show at the top dose activity, negative = inhibition, most hits filed as inhibitors | 7.3% of 220,000 active | AID 1030; active = well fitted inhibition curve with a large enough effect, not every such curve was filed as active; inconclusive = small, poorly fitted or top-dose-only effect, or another doubt; inactive = no such curve, though single readings can be large or run the other way;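 note: plate controls were no enzyme wells and a reference inhibitor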
# Target sequence (P00352 whole entry, looked up): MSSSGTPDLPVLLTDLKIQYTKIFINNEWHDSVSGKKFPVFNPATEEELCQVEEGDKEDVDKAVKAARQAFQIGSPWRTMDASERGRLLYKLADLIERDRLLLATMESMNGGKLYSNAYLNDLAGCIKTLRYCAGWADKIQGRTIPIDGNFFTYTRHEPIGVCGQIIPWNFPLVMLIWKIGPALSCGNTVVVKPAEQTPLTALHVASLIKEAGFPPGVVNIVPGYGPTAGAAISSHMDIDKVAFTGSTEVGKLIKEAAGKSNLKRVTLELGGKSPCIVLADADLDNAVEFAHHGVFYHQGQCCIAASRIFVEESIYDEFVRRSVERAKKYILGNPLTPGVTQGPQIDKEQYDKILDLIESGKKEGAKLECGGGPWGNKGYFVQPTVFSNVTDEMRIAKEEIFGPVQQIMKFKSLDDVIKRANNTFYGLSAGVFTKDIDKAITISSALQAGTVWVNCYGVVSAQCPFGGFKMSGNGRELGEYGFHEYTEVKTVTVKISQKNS
# * hit, by the source's call; ? = inconclusive; . = no result given; [ ] = remark or other dose. Unless noted, calls come from the whole dose curve; as a rule, active = well fitted curve in the direction sought with a large enough effect; inconclusive = small, poorly fitted or top-dose-only effect, or another doubt; inactive = no such curve, though single readings can be large; an effect the other way counts as inactive or inconclusive. Potency is the fitted concentration of half-maximal effect.
SMILES,Luc counter,HTT cytoprotect,LMNA splice mod,HTT aggregate,HPGD block,ALDH1A1 inh
CCOC(=O)CSc1nnc(SCCN2C(=O)c3ccccc3C2=O)s1,3%,-12%,10%,3%,-9%,28µM*
N#C/C(=C\c1ccc(O)c(O)c1)C(=O)c1ccc(O)c(O)c1,-6%,-3%[1.9 µM],?,.,7.9µM*,?
Cc1onc(-c2ccccc2)c1C(=O)Nc1nnc(COc2ccc(Cl)cc2)s1,2%,-2%[10 µM],?,-14%,2.5µM*,1.1µM*
O=[N+]([O-])c1cc(F)c(N2CCCCC2)cc1N1CCOCC1,.,-2%,-3%,-1%,.,6%
COCCCNC(=S)N1CCN(c2ccc([N+](=O)[O-])cc2)CC1,1%,9%[10 µM],?,-23%,-8%,28µM*
COc1ccccc1NS(=O)(=O)c1cc(NC(=O)c2sccc2C)ccc1N1CCCC1,5%,-25%,-21%[46 µM],27%,.,10µM*
CC(C)Cn1c(=O)c2c(nc3n2CCS3)n(C)c1=O,.,11%[10 µM],.,29%[9.22 µM],.,.
O=C(NCc1ccco1)c1ccccc1NS(=O)(=O)c1ccc(Cl)s1,-4%,-18%,?,18µM*,-1%,?
CCc1cc(/C(Cc2ccccn2)=N\O)c(O)cc1O,-3%,-63%,?,?,-10%,-5%
O=C(C1=C[C@@H](c2coc3ccccc3c2=O)C[C@@H](OCCCCO)O1)N1CCN(Cc2ccccc2)CC1,.,4%[10 µM],.,5%[9.22 µM],.,?
O=C(NC(=S)Nc1cccc2[nH]ncc12)c1ccccc1,-4%,-9%,.,10µM*,.,?
Cc1onc(-c2c(Cl)cccc2Cl)c1NC(=O)N(C)N,.,2%[10 µM],.,-7%[9.22 µM],.,.
CC(C)Oc1cccc(C(=O)NC(=S)Nc2cccnc2)c1,3%,30%[1.9 µM],-8%,1%,-8%,?
C=CCOc1ccccc1CNc1cccc(F)c1,-1%,-17%[10 µM],-3%,11%,-2%,-4%
O=C(O)CCc1ccc(S(=O)(=O)NCCc2ccccc2)cc1,.,4%,-2%,-7%,.,1.8µM*
CCOC(=O)c1nnn(-c2nonc2-n2cccc2)c1CN1CCCCC1,-2%,-20%,19%,18%,-23%,6%
O=C1C=C(O)c2c(O)cccc2C1=O,.,-16%[10 µM],.,-26%[9.22 µM],.,.
COc1cccc(CSc2nc3ccccc3cc2C=O)c1,12%,-28%,?,-4%,13µM*,?
CCOC(=O)N1CCN(C(=S)Nc2cc(S(=O)(=O)N3CCOCC3)ccc2Cl)CC1,1%,-25%,?,5%,.,-7%
CCC(Sc1nc2ccc(C)cc2[nH]1)C(=O)O (stereo not given),-2%,4%[10 µM],7%,12%,-8%,?
CCOC(=O)N1CCN(C(=O)c2ccc3c(=O)n(Cc4ccc(Cl)cc4)c(=S)[nH]c3c2)CC1,-1%,6%[0.074 µM],?,?,-22%,10µM*
CCOC(=O)c1ccc(N2N=C(C)/C(=C/C=C/c3ccco3)C2=O)cc1,-11%,7%[10 µM],0%,?,-25%,0.22µM*
S=C(NCc1ccco1)N1CCN(c2nc(-c3ccc(Cl)cc3)cs2)CC1,0%,-100%,.,?,.,-15%
Cc1ccc(C(=O)NC2CC3CCCC(C2)N3C(=S)NCc2ccco2)cc1 (stereo not given),-2%,-4%[10 µM],.,-13%[9.22 µM],.,22µM*
O=S(=O)(NCCc1cn2ccccc2n1)c1ccc2c(c1)CCCC2,1%,.,6%,7%,-6%,?
SMILES,Luc counter,HTT cytoprotect,LMNA splice mod,HTT aggregate,HPGD block,ALDH1A1 inh
Cc1cc(C)cc(NC(=O)c2nnn(Cc3cc(C)ccc3C)c2N)c1,0%,-3%[10 µM],0%,10%,-15%,0%
COc1ccc(C(=O)NCCSC2CCCCC2)cc1,-1%,17%[0.074 µM],4%,-14%,-1%,3.5µM*
CCOC(=O)CC1COCCN1Cc1cn(C)nc1-c1ccccc1F (stereo not given),1%,14%[10 µM],.,-1%[9.22 µM],.,10µM*
O=c1c([N+](=O)[O-])c(NCCN2CCCCCC2)c2ccccc2n1-c1ccccc1,-6%,30%[10 µM],-3%,-1%,-10%,4µM*
S=C(Nc1ccc(N2CCOCC2)cc1)Nc1ccc2snnc2c1,-2%,-28%,?,-20%,.,25µM*
COc1ccc(C(=O)N[C@H](C(=O)OCc2cc(=O)oc3cc(C)ccc23)C(C)C)cc1,-2%,15%[10 µM],-9%,?,-27%,11µM*
CCOC(=O)Cn1nnnc1CN(Cc1ccc(OC)cc1)Cc1cc2cc(C)ccc2[nH]c1=O,0%,12%[1.9 µM],-5%,2%,-5%,?
Cc1ccc(NC(=S)Nc2ccc3cn[nH]c3c2)c(C)c1,-1%,5%,7%[46 µM],18%,.,?
COC(=O)c1c(NC(=O)Cc2cccs2)sc(C(=O)N2CCCCC2)c1C,0%,-2%[10 µM],-2%,?,16µM*,4.5µM*
CC(C)C(OC(=O)c1cc2sccc2n1C)C(=O)NCC1CCCO1 (stereo not given),0%,-14%[10 µM],?,-8%,-9%,-3%
CC12CCC(C/C1=N\OC(=O)c1c(F)cccc1F)C2(C)C (stereo not given),.,-3%[10 µM],.,9%[9.22 µM],.,.
COc1cccc(/C=C(/C(=O)OCC(N)=O)c2ccccc2)c1,0%,0%,-9%[46 µM],-3%,.,10%
Cc1cc(C)n(CCOc2ccc(Cl)cc2Cl)n1,-1%,1%,5%,-13%,32µM*,-2%
CSC1=N/C(=C\c2ccccc2Cl)C(=O)N1N(C)C,.,9%[10 µM],.,-18%[9.22 µM],.,18µM*
N#Cc1c(NC(=O)c2ccccc2)sc2c1CCCCC2,-12%,-20%[10 µM],-5%,12%,?,?
CCN(CC)C(=O)CSc1nc2ccc(NC(=O)CSc3nccn3C)cc2s1,5%,-24%[10 µM],?,-22%,32µM*,?
O=C(CNC(=O)c1ccc([N+](=O)[O-])cc1)c1ccccc1,-3%,-26%,5%,5%,-1%,1%
Fc1cccc(Nc2ncnc3sc4c(c23)CCC4)c1,3%,-24%[10 µM],?,?,-16%,-5%
